# Data taken from article PMC5540273 (PLoS ONE, 2017).
# Key:
# Conditions in all cases: concentration: 1 μM, replicates: in singlicate; n = 1
# JNK3 = tested on: T1, JNK3
# T1 construct: gene MAPK10
# KIT-autoinhibited = tested on: KIT-autoinhibited
# KIT = tested on: KIT
# LATS1 = tested on: LATS1
# LATS2 = tested on: LATS2
# LCK = tested on: LCK
# LIMK1 = tested on: LIMK1
# LIMK2 = tested on: LIMK2
# LKB1 = tested on: T2, LKB1
# T2 construct: gene STK11
# LOK = tested on: T3, LOK
# T3 construct: gene STK10
# LRRK2 = tested on: LRRK2
# LTK = tested on: LTK
# LYN = tested on: LYN
# LZK = tested on: T4, LZK
# T4 construct: gene MAP3K13
# MAK = tested on: MAK
# MAP3K15 = tested on: MAP3K15
# MAP3K1 = tested on: MAP3K1
# MAP3K2 = tested on: MAP3K2
# MAP3K3 = tested on: MAP3K3
# MAP3K4 = tested on: MAP3K4
# 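Also: KINOMEscan kinase panel screen.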
SMILES,%Inh (JNK3) [%],%Inh (KIT-autoinhibited) [%],%Inh (KIT) [%],%Inh (LATS1) [%],%Inh (LATS2) [%],%Inh (LCK) [%],%Inh (LIMK1) [%],%Inh (LIMK2) [%],%Inh (LKB1) [%],%Inh (LOK) [%],%Inh (LRRK2) [%],%Inh (LTK) [%],%Inh (LYN) [%],%Inh (LZK) [%],%Inh (MAK) [%],%Inh (MAP3K15) [%],%Inh (MAP3K1) [%],%Inh (MAP3K2) [%],%Inh (MAP3K3) [%],%Inh (MAP3K4) [%]
CS(=O)(=O)CCNCc1nc(-c2ccc3ncnc(Nc4ccc5c(cnn5Cc5ccccc5)c4)c3c2)cs1.Cl.Cl [GW569716],4,0,6,0,0,9,0,0,0,0,22,0,0,42,11,0,12,1,0,5
FC(F)(F)c1ccccc1-c1cc(-c2c[nH]nc2-c2ccccn2)ccn1 [GW679396],40,0,3,0,0,17,0,0,11,0,1,5,0,11,35,0,11,0,0,24
CC(=O)c1cccc(NC(=O)NC2CCN(c3ccnc(Nc4ccc(F)cc4)n3)C2)c1 (stereo not shown) [GSK1379710],22,4,49,0,2,12,11,22,23,0,14,0,0,28,47,7,3,0,0,30
COc1cccc(NC(=O)Nc2ccc(C)c(-c3ccc(C(=O)Nc4ccncc4)cc3)c2)c1 [GSK1398474],26,0,99.8,0,5,43,11,8,0,0,0,23,97.9,0,100,0,13,0,0,20
Cc1c(Cn2c(C)c(C)n3c(=O)cc(N4CCOCC4)nc23)cccc1C(F)(F)F [GSK2328680],0,0,9,86,1,18,8,4,18,0,0,0,0,0,16,0,16,0,0,9
Cn1cncc1-c1cc2c(Nc3ccc(OCc4ccccc4)cc3)ncnc2cn1 [GW281179],1,0,39,0,0,24,11,6,0,0,10,4,0,0,19,0,0,0,0,15
CNc1nc(-c2ccc3c(N)n[nH]c3c2)cc(N2C[C@@H](C(=O)Nc3ccccc3)CC[C@H]2C)n1 [GSK2298859],3,0,4,0,3,22,0,13,7,0,0,0,0,20,9,0,0,0,0,0
Cc1ccc(NC(=O)Nc2ccccc2F)cc1-c1ccc(C(=O)Nc2ccncc2)cc1 [GSK1398477],0,5,99.6,0,2,68,36,15,0,33,15,16,47,0,30,0,12,5,0,24
Fc1ccc(-c2nn3cccc(F)c3c2-c2ccncc2)cc1 [GW475620],97.4,0,3,12,0,18,0,0,0,8,24,8,6,0,0,0,9,8,0,0
COc1ccc(Nc2nccc(N3CCC(NC(=O)C(C)c4ccc(Cl)cc4)CC3)n2)cc1 (stereo not shown) [GSK1379812],10,0,15,32,100,38,2,18,11,0,0,27,0,36,64,0,12,0,0,15
COc1cc2ncnc(Nc3cccc(Br)c3)c2cc1OC.Cl [GI230329],,0,10,0,0,66,0,0,10,36,0,0,67,38,34,0,2,33,29,4
CCn1c(-c2c(N)noc2C)nc2cnccc21 [SB-737856],9,0,0,0,0,10,3,100,0,0,0,10,0,0,0,0,0,17,0,19
O=C1NC(=O)C(c2ccc(Cl)cc2)=C1Nc1cccc(Cl)c1 [SB-317651],54,15,0,0,9,0,0,7,23,0,0,0,22,6,16,0,0,0,0,1
O=C1NC(=O)C(c2ccc(Cl)cc2)=C1Nc1ccc(O)cc1 [SB-340867],0,0,0,17,0,5,11,0,13,0,0,0,8,0,7,7,0,0,11,28
Cc1c(Cn2c3ccccc3n3c(=O)cc(N4CCOCC4)nc23)cccc1C(F)(F)F [GSK2306394],4,0,7,0,0,11,0,3,0,0,33,11,0,0,15,0,14,2,0,18
COc1nccc(-c2c(-c3ccc(F)cc3)ncn2CCCN2CCOCC2)n1 [SB-282852],51,20,0,0,27,25,0,0,0,45,0,0,0,0,29,0,0,0,13,7
COc1cccc(CNC(=O)NC2CCN(c3ccnc(Nc4ccc(F)cc4)n3)C2)c1 (stereo not shown) [GSK1379723],11,0,23,10,0,11,3,0,0,0,25,59,0,0,23,0,7,0,0,13
Cc1cnc(N)c(/C=C/c2cncc(C(=O)NCCc3ccc(Cl)cc3Cl)c2)c1.Cl [GSK190937],4,0,99.6,0,36,7,0,2,28,0,0,0,20,0,9,0,7,0,0,0
Cc1ccc(NC(=O)Nc2ccc(Cl)cc2)cc1-c1ccc(C(=O)Nc2ccncc2)cc1 [GSK1398472],1,4,99.9,2,0,60,28,67,0,35,0,2,30,3,18,0,3,16,0,6
